The panel holds about 83,000 compounds, 20% with a hit somewhere; the sample as a whole holds those more often.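 Activity criterion: percent growth below 10, measured after cells in 96-well plates were exposed to a single compound concentration for 48 hours.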 Values without a mark were called inactive. The source made the active and inactive calls.
Experiments:
Test in all cases: NCI-60 one-dose screen, 48 h (100 = growth as untreated, 0 = no growth, -100 = all killed)
Conditions in all cases: 10 µM unless noted
NCI-H23 lung = test system: NCI-H23 lung
NCI-H226 lung = test system: NCI-H226 lung
NCI-H322M lung = test system: NCI-H322M lung
HOP-62 NSCLC = test system: HOP-62 NSCLC
NCI-H460 lung = test system: NCI-H460 lung
HOP-92 NSCLC = test system: HOP-92 NSCLC
NCI-H522 lung = test system: NCI-H522 lung
A549/ATCC NSCLC = test system: A549/ATCC NSCLC
786-0 renal = test system: 786-0 renal
COLO 205 colon = test system: COLO 205 colon
DU-145 prostate = test system: DU-145 prostate
K-562 leukemia = test system: K-562 leukemia
MALME-3M melanoma = test system: MALME-3M melanoma
MDA-MB-231 breast = test system: MDA-MB-231 breast
RXF 393 renal = test system: RXF 393 renal
SF-268 CNS = test system: SF-268 CNS
SF-295 CNS = test system: SF-295 CNS
SF-539 CNS = test system: SF-539 CNS
UACC-257 melanoma = test system: UACC-257 melanoma
M14 melanoma = test system: M14 melanoma

Structure (SMILES)	growth (NCI-H23 lung)	growth (NCI-H226 lung)	growth (NCI-H322M lung)	growth (HOP-62 NSCLC)	growth (NCI-H460 lung)	growth (HOP-92 NSCLC)	growth (NCI-H522 lung)	growth (A549/ATCC NSCLC)	growth (786-0 renal)	growth (COLO 205 colon)	growth (DU-145 prostate)	growth (K-562 leukemia)	growth (MALME-3M melanoma)	growth (MDA-MB-231 breast)	growth (RXF 393 renal)	growth (SF-268 CNS)	growth (SF-295 CNS)	growth (SF-539 CNS)	growth (UACC-257 melanoma)	growth (M14 melanoma)
FC(F)(F)c1[nH]ncc1-c1nc2ccc3n[nH]c(C#Cc4cccnc4)c3c2c2c1CCCC2	34.1%	47.5%	32.8%	36%	19.1%	71.6%	28.7%	27%	30.7%	33.4%	45.1%	44.6%	22.8%	51.7%	21.4%	49.6%	42.7%	19.6%	57.7%	27.2%
CC1=C/C(=C(\c2ccc(N(C)C)cc2)c2ccc([N+](C)(C)C)cc2)C=CC1=[N+](C)C	80.4%	88.4%	104%	37%	74.9%	56.5%	97.2%	29.2%	94.7%	66%	51.5%	37.5%	120%	93.9%	76.6%	92%	48.4%	78.6%	99.8%	77.5%
NC1=C(Cl)C(=O)c2ccc(S(N)(=O)=O)cc2C1=O	-49.8% (active)	-51% (active)	-97% (active)	-68.2% (active)	-65.8% (active)	-58.1% (active)	-84.1% (active)	-53.7% (active)	-29.8% (active)	-90.3% (active)	-90.1% (active)	-12.7% (active)	-96.1% (active)	-3.41% (active)	-99.2% (active)	-74.4% (active)	-86.1% (active)	-84.5% (active)	-95.3% (active)	-89.6% (active)
COc1ccc(-c2cc(=O)c3c(OC)c4ccoc4cc3o2)cc1	99.4%	95.5%	77.8%	108%	73.7%	90.1%	82.4%	86.2%	116%	102%	106%	88.2%	113%	91.7%	107%	97.9%	40.7%	105%	107%	115%
Cc1ccc(OC(=O)c2ccc(Cl)cc2)cc1	99.2%	97.3%	98.2%	84.5%	111%	100%	76.1%	98.4%	90.2%	112%	112%	96.6%	101%	81.7%	109%	45.2%	93.3%	95%	102%	102%
CCCOc1ccc2nc(NC(=O)OC)[nH]c2c1	21.9%	8.05% (active)	49.9%	33.6%	3.52% (active)	37.9%	-32.7% (active)	12.8%	32.6%	3.31% (active)	0.47% (active)	16.1%	38%	-1.41% (active)	18.2%	26.2%	-5.89% (active)	7.37% (active)	47.3%	2.83% (active)
O=C1c2cc3c(cc2-c2c1c1ccc(Cl)cc1c(=O)n2CCCN1CCOCC1)OCO3	47.9%	24.9%	89.6%	26.2%	18.1%	80.4%	53.5%	48.7%	34.2%	54.8%	26.9%	44.5%	85.2%	111%	92.7%	43.6%	27.9%	22.7%	91.8%	25.3%
N#CCCN=Nc1c(O)[nH]c2ccc([N+](=O)[O-])cc12	94.9%	96%	98%	99.4%	102%	102%	78.8%	114%	104%	109%	111%	105%	110%	90%	106%	94.9%	105%	94.9%	119%	101%
O=C1c2cccc3cccc(c23)C(=O)N1CCCCN1CCN(CCCCOc2ccc(-c3nc4ccc(N5CCOCC5)cc4[nH]3)cc2)CC1	79.2%	90.9%	94.8%	98.3%	75%	-29.5% (active)	70.4%	39.6%	80.6%	93.9%	77.2%	57.1%	86.5%	91.6%	24.1%	68.6%	74.7%	106%	96.6%	98.4%
O=CNc1ccc2c(c1)Cc1cccc(NC=O)c1-2	95.6%	83.6%	106%	100%	95.8%	97.7%	82.2%	85.6%	104%	99.9%	106%	104%	106%	83.5%	103%	94.2%	111%	101%	93.4%	91.2%
COc1cc(C2CC(=O)c3ccccc3N2)cc(OC)c1OC (stereo not given)	95.7%	82.6%	102%	97.6%	101%	92.2%	54%	84.6%	102%	113%	117%	97.6%	93.7%	86.9%	102%	104%	91.7%	102%	87.1%	103%
C=C(C)C1CC(O)C2(C)CCCC3C2C1CC(C)C3(C)CC/C(C)=C/C(O)C1CCC(=O)c2c(OC)cc(OC)cc21 (stereo not given)	48.9%	71.2%	78.9%	46.7%	14.7%	58.5%	53.6%	30.8%	58%	40.8%	43.3%	22%	52%	48.6%	52.7%	44.5%	41.4%	50.8%	12.6%	72.7%
Cc1ccc(O)c(N2C(=NCc3ccco3)NS(=O)(=O)c3cnccc32)c1	95.2%	101%	114%	100%	104%	27.7%	93.3%	83.7%	105%	125%	118%	71.4%	107%	111%	57.9%	100%	0.898% (active)	97.9%	124%	98.4%
CCCOc1cc2ccccc2cc1C(=O)Nc1nc(NC)c2c(ccc3nccc32)[nH]1	-64.8% (active)	-59.3% (active)	-65.9% (active)	-73.1% (active)	-78.3% (active)	-61.2% (active)	-74.5% (active)	-74.8% (active)	-72.9% (active)	-76.2% (active)	-82.8% (active)	-54.3% (active)	-80.7% (active)	-71.3% (active)	-71.7% (active)	-78% (active)	-66.6% (active)	-76.9% (active)	-75.4% (active)	-75.7% (active)

Source: PubChem BioAssay (NCI)
